In the supplement of paper PMC11732987, “Enantioselective OTUD7B fragment discovery through chemoproteomics screening and high-throughput optimisation” (Communications Chemistry, 2025):

Legend:
Experiment in all cases: log2 ratio of Biotin-Ahx-Ub-VS probe labelling (fragment/DMSO); higher = less target engagement (more negative = stronger competition), active = hit call of the paper (q ≤ 0.05, log2 ratio ≤ -1)
Settings in all cases: compound concentration: 200 uM; treatment time: 3 h
[1] = molecular target: USP34 (UniProt Q70CQ2)
Outline: (§1)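 The table lists average log2 ratios of fragment over vehicle, from an unpaired t-test on global-median-normalised Spectronaut label-free quantities. Proteins with ≥2 unique peptides were used. Samples were HEK293T lysate (495 µg) treated in triplicate with fragment at 200 µM or vehicle for 3 h, then with Biotin-Ahx-Ub-VS (0.5 µM final) for 1 h, with labelled DUBs NeutrAvidin-enriched and run by diaPASEF LC-MS/MS.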

[2] = molecular target: T1, USP36 (UniProt Q9P275)
T1 sequence (whole entry): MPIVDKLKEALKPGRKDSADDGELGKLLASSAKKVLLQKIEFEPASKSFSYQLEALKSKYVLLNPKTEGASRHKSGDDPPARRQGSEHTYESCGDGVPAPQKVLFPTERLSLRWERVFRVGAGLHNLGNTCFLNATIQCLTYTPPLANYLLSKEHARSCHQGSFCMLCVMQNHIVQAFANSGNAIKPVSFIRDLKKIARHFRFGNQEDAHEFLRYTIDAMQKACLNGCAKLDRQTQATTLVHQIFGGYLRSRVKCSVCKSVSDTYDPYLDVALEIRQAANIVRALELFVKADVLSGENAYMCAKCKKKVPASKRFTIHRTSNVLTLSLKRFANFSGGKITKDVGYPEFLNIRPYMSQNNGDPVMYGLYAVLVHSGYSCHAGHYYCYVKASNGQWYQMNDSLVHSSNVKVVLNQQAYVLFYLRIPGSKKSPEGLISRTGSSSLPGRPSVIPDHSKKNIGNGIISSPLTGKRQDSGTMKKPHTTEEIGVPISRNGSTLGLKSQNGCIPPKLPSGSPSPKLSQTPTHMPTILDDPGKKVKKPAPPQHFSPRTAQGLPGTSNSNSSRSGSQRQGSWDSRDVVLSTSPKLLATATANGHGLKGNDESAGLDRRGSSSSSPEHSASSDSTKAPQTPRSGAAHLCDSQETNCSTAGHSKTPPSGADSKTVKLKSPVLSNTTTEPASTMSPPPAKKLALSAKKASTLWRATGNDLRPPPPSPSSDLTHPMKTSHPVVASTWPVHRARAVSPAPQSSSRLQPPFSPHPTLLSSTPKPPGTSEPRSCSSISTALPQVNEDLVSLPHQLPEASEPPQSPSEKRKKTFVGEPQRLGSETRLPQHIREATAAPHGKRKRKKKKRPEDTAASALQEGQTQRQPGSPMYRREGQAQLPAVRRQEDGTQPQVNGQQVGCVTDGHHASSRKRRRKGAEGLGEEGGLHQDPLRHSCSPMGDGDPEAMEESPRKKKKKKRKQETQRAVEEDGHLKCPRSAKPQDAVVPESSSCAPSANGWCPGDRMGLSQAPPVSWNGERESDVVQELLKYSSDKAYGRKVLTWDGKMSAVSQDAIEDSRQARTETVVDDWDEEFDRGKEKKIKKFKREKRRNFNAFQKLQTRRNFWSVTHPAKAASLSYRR
Outline: as §1

[3] = molecular target: T2, USP38 (UniProt Q8NB14)
T2 sequence (whole entry): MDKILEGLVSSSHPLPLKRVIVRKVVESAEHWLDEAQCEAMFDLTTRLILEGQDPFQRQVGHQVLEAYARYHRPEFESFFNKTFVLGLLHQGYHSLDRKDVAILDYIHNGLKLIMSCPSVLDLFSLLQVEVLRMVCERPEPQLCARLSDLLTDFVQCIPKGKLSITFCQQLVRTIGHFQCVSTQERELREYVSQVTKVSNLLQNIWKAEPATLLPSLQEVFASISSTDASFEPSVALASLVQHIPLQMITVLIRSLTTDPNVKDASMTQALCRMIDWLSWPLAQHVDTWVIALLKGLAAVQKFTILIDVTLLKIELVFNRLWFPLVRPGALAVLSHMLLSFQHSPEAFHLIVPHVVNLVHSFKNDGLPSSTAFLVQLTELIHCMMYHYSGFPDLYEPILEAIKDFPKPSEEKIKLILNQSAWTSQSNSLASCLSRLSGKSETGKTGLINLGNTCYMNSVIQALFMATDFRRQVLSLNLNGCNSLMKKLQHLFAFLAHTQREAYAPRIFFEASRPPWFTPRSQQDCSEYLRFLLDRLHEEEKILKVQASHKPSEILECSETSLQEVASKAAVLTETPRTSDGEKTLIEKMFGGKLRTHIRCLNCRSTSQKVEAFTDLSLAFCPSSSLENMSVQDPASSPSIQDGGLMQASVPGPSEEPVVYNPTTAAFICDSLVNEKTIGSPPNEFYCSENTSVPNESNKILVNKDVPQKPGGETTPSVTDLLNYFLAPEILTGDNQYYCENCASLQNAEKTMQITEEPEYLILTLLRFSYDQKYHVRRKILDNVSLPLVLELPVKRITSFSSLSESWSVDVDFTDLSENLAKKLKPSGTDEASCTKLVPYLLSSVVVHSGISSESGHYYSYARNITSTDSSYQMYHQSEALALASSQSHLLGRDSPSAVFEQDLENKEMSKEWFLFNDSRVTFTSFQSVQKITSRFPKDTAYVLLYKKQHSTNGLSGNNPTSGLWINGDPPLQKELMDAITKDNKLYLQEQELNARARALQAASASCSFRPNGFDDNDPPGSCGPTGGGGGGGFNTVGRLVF
Outline: as §1

[4] = molecular target: T3, USP39 (UniProt Q53GS9)
T3 sequence (whole entry): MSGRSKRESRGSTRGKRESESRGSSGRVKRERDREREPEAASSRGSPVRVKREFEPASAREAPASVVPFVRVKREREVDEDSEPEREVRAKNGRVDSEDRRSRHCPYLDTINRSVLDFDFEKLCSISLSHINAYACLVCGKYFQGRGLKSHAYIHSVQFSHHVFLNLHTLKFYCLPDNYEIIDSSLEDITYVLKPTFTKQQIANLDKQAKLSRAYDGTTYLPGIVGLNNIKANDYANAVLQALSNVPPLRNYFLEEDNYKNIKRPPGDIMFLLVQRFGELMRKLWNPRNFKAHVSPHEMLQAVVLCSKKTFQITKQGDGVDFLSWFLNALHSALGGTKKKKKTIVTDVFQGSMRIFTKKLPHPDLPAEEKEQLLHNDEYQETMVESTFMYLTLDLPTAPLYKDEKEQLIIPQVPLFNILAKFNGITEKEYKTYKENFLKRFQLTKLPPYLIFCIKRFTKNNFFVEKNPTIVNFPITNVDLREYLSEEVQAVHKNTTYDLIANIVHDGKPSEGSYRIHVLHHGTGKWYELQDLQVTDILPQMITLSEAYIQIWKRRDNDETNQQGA
Outline: as §1

[5] = molecular target: T4, USP4 (UniProt Q13107)
T4 sequence (whole entry): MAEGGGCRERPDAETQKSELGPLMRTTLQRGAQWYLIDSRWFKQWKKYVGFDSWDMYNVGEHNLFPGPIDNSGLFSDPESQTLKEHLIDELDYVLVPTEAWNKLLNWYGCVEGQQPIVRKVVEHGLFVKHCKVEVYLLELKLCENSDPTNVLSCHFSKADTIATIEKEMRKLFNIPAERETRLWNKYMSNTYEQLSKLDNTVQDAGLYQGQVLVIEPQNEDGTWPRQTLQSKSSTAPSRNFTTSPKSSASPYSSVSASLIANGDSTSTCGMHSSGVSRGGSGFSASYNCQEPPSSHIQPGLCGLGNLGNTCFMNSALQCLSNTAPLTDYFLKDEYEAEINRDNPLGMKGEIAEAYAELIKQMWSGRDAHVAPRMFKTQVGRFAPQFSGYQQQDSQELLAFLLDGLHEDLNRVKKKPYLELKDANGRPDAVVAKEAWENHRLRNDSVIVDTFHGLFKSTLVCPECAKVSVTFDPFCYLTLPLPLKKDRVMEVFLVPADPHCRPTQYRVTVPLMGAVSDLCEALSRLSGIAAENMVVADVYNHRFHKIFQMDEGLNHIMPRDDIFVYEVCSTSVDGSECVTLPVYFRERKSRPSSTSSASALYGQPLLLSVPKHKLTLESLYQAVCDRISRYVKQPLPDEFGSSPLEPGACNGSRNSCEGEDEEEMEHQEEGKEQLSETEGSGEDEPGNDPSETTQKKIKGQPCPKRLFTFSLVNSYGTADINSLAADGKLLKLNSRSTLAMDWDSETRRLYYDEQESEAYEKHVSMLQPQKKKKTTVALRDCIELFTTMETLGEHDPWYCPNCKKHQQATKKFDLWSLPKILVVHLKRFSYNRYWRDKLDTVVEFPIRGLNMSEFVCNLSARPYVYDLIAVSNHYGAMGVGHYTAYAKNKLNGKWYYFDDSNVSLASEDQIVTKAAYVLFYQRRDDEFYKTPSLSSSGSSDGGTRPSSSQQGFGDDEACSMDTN
Outline: as §1

Measured: log2 ratio of Biotin-Ahx-Ub-VS probe labelling

USP34, sequence (Q70CQ2 whole entry, the tested form may be a part): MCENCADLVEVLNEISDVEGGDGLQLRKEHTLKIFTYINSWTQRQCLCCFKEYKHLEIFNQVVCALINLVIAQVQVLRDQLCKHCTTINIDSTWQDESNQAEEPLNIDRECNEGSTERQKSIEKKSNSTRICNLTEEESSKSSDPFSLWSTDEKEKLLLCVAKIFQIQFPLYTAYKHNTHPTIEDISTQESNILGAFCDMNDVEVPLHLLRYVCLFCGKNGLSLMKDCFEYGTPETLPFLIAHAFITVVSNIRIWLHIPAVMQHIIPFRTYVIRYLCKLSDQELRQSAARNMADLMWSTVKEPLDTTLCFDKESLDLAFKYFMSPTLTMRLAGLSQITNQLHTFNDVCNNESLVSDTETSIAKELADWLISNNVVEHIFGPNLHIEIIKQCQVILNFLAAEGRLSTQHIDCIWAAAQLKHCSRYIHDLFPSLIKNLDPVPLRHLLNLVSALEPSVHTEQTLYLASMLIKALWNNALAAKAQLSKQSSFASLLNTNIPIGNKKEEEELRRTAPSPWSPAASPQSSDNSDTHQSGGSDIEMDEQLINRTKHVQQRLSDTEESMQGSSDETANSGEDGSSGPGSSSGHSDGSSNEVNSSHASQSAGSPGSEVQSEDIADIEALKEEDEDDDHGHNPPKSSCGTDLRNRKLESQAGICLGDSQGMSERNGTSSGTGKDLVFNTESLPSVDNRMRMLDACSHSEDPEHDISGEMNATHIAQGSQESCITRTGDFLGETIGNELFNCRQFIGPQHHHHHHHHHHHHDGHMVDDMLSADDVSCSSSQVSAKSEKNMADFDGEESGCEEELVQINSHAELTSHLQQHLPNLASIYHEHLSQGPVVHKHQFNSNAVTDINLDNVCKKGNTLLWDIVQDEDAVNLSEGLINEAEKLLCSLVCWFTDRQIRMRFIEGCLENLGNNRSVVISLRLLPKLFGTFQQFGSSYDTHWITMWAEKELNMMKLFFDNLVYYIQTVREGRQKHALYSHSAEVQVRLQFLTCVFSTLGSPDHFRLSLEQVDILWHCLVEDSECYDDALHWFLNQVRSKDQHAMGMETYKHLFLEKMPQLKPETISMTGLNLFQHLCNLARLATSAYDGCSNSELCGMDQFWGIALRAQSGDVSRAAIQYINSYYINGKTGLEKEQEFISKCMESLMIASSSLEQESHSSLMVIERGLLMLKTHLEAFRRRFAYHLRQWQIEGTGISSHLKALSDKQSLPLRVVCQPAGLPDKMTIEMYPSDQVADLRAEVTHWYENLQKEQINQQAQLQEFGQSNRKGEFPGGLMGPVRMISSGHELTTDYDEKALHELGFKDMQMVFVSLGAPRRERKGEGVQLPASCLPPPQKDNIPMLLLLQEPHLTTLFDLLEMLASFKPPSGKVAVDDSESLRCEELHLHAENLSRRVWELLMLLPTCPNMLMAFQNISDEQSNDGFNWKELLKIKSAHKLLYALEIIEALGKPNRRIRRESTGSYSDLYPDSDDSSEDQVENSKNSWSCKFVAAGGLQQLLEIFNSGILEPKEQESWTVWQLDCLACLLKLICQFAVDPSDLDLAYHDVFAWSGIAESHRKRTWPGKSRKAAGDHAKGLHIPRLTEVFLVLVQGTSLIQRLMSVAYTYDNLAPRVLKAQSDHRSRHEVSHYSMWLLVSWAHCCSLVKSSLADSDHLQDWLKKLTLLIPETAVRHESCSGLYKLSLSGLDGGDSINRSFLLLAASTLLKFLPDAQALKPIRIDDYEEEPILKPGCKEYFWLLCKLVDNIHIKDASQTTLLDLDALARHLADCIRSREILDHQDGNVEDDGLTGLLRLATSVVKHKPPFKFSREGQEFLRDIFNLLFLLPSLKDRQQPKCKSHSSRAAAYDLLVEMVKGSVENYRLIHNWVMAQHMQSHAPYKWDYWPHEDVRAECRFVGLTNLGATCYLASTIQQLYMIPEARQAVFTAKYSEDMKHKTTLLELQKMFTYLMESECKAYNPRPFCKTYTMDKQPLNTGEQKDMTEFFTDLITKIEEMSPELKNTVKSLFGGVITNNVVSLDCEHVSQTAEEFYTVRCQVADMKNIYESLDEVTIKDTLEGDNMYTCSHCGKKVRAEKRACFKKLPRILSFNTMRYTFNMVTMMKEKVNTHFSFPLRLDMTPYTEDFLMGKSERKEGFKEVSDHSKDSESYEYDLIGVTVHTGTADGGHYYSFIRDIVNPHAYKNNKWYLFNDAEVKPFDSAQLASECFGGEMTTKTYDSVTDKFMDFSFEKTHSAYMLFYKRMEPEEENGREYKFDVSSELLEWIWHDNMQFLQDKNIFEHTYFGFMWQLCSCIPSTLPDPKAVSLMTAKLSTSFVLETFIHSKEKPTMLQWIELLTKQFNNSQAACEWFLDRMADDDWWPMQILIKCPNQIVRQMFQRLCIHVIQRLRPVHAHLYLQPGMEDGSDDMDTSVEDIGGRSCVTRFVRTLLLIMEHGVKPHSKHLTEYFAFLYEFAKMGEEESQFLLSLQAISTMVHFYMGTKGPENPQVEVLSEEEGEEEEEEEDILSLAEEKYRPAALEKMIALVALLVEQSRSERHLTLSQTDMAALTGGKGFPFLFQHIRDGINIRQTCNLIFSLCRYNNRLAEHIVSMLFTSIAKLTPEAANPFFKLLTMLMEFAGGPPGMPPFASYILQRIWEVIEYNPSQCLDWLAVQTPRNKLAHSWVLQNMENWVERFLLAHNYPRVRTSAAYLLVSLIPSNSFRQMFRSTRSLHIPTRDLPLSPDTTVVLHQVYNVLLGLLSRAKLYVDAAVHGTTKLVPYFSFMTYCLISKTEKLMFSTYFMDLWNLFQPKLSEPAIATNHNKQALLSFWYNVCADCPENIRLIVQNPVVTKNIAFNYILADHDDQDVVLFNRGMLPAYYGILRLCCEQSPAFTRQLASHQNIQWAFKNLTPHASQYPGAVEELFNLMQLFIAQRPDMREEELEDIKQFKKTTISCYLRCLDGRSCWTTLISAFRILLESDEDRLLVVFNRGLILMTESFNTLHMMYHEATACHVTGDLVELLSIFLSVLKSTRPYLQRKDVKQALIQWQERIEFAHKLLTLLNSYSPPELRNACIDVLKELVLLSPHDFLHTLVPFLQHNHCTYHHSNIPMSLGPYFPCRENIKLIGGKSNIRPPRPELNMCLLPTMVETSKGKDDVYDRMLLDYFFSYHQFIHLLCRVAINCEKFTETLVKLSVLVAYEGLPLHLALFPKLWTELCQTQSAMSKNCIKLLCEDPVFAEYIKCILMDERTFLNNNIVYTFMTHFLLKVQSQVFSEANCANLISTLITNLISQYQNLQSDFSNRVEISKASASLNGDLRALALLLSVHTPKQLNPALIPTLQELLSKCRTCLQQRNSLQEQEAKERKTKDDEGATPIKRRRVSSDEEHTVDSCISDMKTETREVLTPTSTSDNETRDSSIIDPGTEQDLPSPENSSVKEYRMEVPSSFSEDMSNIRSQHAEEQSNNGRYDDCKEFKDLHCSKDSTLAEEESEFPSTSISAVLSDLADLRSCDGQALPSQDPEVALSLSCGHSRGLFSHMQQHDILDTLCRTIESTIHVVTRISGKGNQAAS

Cc1ccc(CNC(=O)CCl)nc1C.Cl
inactive: [1] -0.103 | [2] 0.158 | [3] 0.0543 | [4] 0.0861 | [5] 0.0382
